Source: PubChem BioAssay (National Center for Advancing Translational Sciences (NCATS))
A selection: hits, their analogues and other compounds. The true share with any hit is near 4.2%.
ClpP mod – qHTS Assay for Activators of ClpP. purified B. subtilis ClpP, FRET peptide cleavage, 20 min. Potency, µM (doses to about 57.5 µM), inactives show at the highest dose activity change, negative = active. 340,000 compounds, 1.9% hits. AID 651965, 2013; active means well fitted falling curve with a large enough effect; inconclusive means small, poorly fitted or top-dose-only effect; inactive means no such curve, though single readings can be large or run the other way; further: potency means the concentration at half of the fitted maximal effect; the source files actives as falling curves though it sought activators and does not explain the sign; nearly all actives have a fitted effect of over 65% in size
Target sequence (P80244 whole entry, looked up): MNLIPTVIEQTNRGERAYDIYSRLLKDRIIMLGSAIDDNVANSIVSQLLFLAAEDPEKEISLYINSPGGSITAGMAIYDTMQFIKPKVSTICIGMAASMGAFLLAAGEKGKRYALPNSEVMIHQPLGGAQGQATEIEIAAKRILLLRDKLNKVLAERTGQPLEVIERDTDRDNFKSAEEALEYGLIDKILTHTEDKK
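Buffer: 100 mM Tris/HCl pH8, 100 mM KCl, 0.05% low protease BSA, 2.5% glycerol, 0.01% Tween-20. ClpP 10 microg/mL final; 20 min RT; delta FRET normalized to ADEP and DMSO controls.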
Sfp inh – Sfp phosphopantetheinyl transferase inhibition. Q9F4F7. Biochemical Sfp PPTase activity, qHTS. 310,000 compounds, 3.5% hits. Potency, µM, for inactives: largest response in the series, negative = inhibition, usual class: inhibitors;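 further: the enzyme is Sfp with the accession as filed and its product quenches rhodamine fluorescence; potency means the concentration at half of the fitted maximal effect; 0% = enzyme reaction without inhibitor and -100% = no enzyme wells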
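Reaction rates are the 30-min fluorescence difference (ex 525, em 598 nm) in wells containing 15 nM Sfp, 5 uM rhodamine-CoA and 12.5 uM BHQ-2-YbbR at pH 7.6 with 10 mM MgCl2.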
TCR activator – activates T cell receptor signaling. 330,000 tested, under 10 active. primary human leukocytes, anti-CD3, IL-2 HTRF, 48 h. Potency, µM (series often up to 9.22 µM), for the others: top-dose activation of IL-2 secretion, usual class: activators; further: % of control where 0% means no effect
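48 hr co-incubation of compounds, a-CD3 beads and primary human leukocytes; IL-2 quantified homogeneously by HTRF with anti-IL-2 K and d2 conjugates.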
uPA generation – cell surface uPA generation inhibition. cell surface uPA generation assay, qHTS. Potency, µM (titrated, usually from 38.3 µM), without a hit: at the highest dose activity change, negative = inhibition, most hits filed as inhibitors. 330,000 compounds, 0.31% hits. AID 540303; active means well fitted inhibition curve with a large enough effect; inconclusive means small, poorly fitted or top-dose-only effect; inactive means no such curve, though single readings can be large or run the other way; tested in mouse RAW 264.7 cells; further: potency means the concentration at half of the fitted maximal effect; on the % scale 0 is the no-effect control and ±100 the full control effect; nearly all actives have a fitted effect of over 55% in size
Numbers without * were called inactive; ? = inconclusive; · = no result shown; ! = not confirmed by another sample; [ ] = remark or other dose. Unless noted, the call rests on the fitted dose curve; in most records, active means well fitted curve in the direction sought with a large enough effect; inconclusive means small, poorly fitted or top-dose-only effect, or another doubt; inactive means no such curve, though single readings can be large; an effect the other way counts as inactive or inconclusive.

SMILES | ClpP mod | Sfp inh | TCR activator | uPA generation
CCc1ccc(-n2c(=O)c3c(C)c(C)sc3n(CC(=O)NCC3CCCO3)c2=O)cc1 (stereo not drawn) | · | -7.6% | -0.5% | -1.3%
O=C1/C(=C/c2ccncc2)Cc2ccccc21 | 1.4% | · | -0.5% | -11.1%
O=C(CSc1ccccn1)Nc1ccc(NC(=O)CSc2ccccn2)cc1 | 0.0% | 3.8% | -4.6% | 8.0%
C=CCNC(=O)c1c2c(nc3ccccc13)-c1ccccc1CC2 | 31.6µM* | -5.6% | 1.8% | -3.4%
Cc1c(C(=O)NCC2CCCO2)oc2ccc3c(c12)C(=O)CC(C)(C)O3 (stereo not drawn) | 25.1µM* | 19.7% | 2.5% | -11.8%
CCOC(=O)CCNCc1ccc(F)cc1 | 17.8µM* | 8.7% | · | -1.5%
O=C(Cc1cccc(NC(=O)C2CCCN(C(=O)C3CC3)C2)c1)Nc1ccc(C(=O)N2CCCCC2)cc1 (stereo not drawn) | 1.4% | · | -3.8% | -25.2%
COc1ccc(N2C(=O)C(Cl)=C(Oc3cccc(OC)c3)C2=O)cc1 | · | 8.91µM* | -1.0% | -9.4%
O=C1c2ccccc2NC2(CCCCC2)N1c1ccc(O)cc1 | ? | 16.7% | 2.0% | -7.6%
CC1CCc2c(sc(NC(=O)c3cc(-c4ccc(F)cc4)on3)c2C(N)=O)C1 (stereo not drawn) | 0.8% | · | · | ·
Cc1cc2nc(-c3ccc(SCC(=O)Nc4ccc(S(=O)(=O)NC5CC5)cc4)nc3)[nH]c2cc1C | 8.91µM* | 6.3% | -8.1%[46.1 µM] | -6.2%
O=C(Nc1nnc(C2CC2)s1)C1Cc2ccccc2CN1C(=O)c1ccco1 (stereo not drawn) | -1.8% | 39.8µM* | -1.1% | -28.0%
CCOC(=O)/C=C(\C)Sc1cc(O)c2ccccc2c1O | -1.5% | 7.94µM* | -9.0% | 15.3%
CCCC(C)NC(=O)c1cc(C(=O)OC)cc([N+](=O)[O-])c1 (stereo not drawn) | -2.1% | -1.5% | -2.4%[46.1 µM] | 6.2%
CCN1CCN(C(=S)c2ccc([N+](=O)[O-])cc2)CC1 | -1.1% | 12.6µM* | 4.1%[46.1 µM] | 3.2%
Cc1cc(C)nc(SCC(=O)c2ccc(O)c(O)c2)n1 | -8.2% | ? | 9.0% | ?
Cc1ccc(CNC(=O)c2oc3ccc(S(=O)(=O)N4CCC(C)CC4)cc3c2C)cc1 | 1.1% | · | · | ·
COc1ccc(N2CCN(C(=O)C(C)n3c(=O)cc(C(F)(F)F)c4c(C)nn(C)c43)CC2)cc1 (stereo not drawn) | 1.4% | · | · | ·
COc1ccc(-c2oc3ncn4nc(COc5c(C)cccc5C)nc4c3c2-c2ccc(OC)cc2)cc1 | 3.8% | · | · | ·
CN1CCc2nc3sc(C(=O)Nc4c(F)cccc4F)c(N)c3cc2C1 | -9.7% | · | · | ·
CCOC(=O)C1=C(CC)Nc2ccccc2N=C1NC(=O)c1cc(S(=O)(=O)N2CCOCC2)ccc1C | -0.7% | · | 18.0% | -2.7%
O=C(c1ccco1)n1nc(-c2ccccc2)nc1NCc1ccccc1Cl | -13.4% | · | · | ·
Cc1onc(-c2ccccc2)c1C(=O)Nc1ccc2c(C)cc(=O)oc2c1 | 15.8µM* | 1.9% | -2.8% | -0.8%
N/C(=N\N=C\c1ccc(Cl)cc1)N/N=C/c1ccc(Cl)cc1 | · | 79.4µM* | · | ·
Cc1cc(C)c2nc(NNC(=O)c3cc(=O)c4ccccc4o3)sc2c1 | -1.3% | 17.8µM* | 6.8% | 18.9%
SMILES | ClpP mod | Sfp inh | TCR activator | uPA generation
O=c1[nH]cnc2nc[nH]c12 | · | 79.4µM* | · | ·
COCCN1Cc2cc3cc(C)ccc3nc2SC1=Nc1ccc(OC)cc1 | · | 20µM* | -3.3% | 5.9%
Cc1ccc(NNC(=O)Nc2ccc(Cl)cc2)nn1 | · | 8.91µM* | 8.4% | -1.6%
CCN(C(=O)COC(=O)CCCN1C(=O)c2cccc3cccc(c23)C1=O)C1CCS(=O)(=O)C1 (stereo not drawn) | 28.2µM* | · | -5.3% | -1.6%
COc1cc2ccccc2cc1C(=O)OCC(=O)c1c(N)n(C)c(=O)n(C)c1=O | 31.6µM* | · | 6.6% | -2.0%
OCCN(Cc1ccccc1)Cc1cccc(Cl)c1Cl | 0.7% | ? | 3.1% | -0.5%
C[C@@H]1CN([C@H](C)CO)C(=O)c2c(c3ccccc3n2C)-c2ccccc2CO[C@@H]1CN(C)S(=O)(=O)c1cccs1 | -1.2% | · | · | ·
COc1ccc(C23CC4CC(CC(C(=O)O)(C4)C2)C3)c(F)c1 | -0.6% | 16.9% | 0.7% | 6.3%
CCN(CC)S(=O)(=O)c1ccc2oc(C(=O)N(C)Cc3ccccc3)c(C)c2c1 | 0.3% | · | · | ·
CCC(/C=C1\Sc2ccc(OC)cc2N1CCO)=C\c1sc2ccc(OC)cc2[n+]1CCO | -2.3% | 22.4µM* | 12.6µM* | -10.1%
CC1CCc2nc3ncn(Cc4ccc(Cl)cc4)c(=O)c3cc2C1 (stereo not drawn) | -3.1% | · | · | ·
O=C(c1ccc(-c2ccccc2Cl)o1)N1CCCCCCC1 | · | · | -4.3% | -10.0%
Cc1ccc2c(NC(=S)NC(=O)c3ccccc3)cccc2n1 | -2.1% | 56.2µM* | 1.8% | 3.2%
COc1cccc(-c2sc3ccc(OC)cc3c2-c2cc(F)cc(OC)c2)c1 | ? | · | 3.1% | 9.8%
CCOC(=O)c1c(C)[nH]c(C)c1C(=O)COC(=O)/C=C/c1ccc(OC)cc1 | 15.8µM* | · | 3.5% | 2.51µM*
Cc1ccc(C(=O)Nc2ccc(-c3nc4ccccc4s3)c(O)c2)c(C)c1 | 0.5% | · | · | ·
Cc1ccc(-n2c(N)c(C(=O)N3CCN(C)CC3)sc2=S)cc1 | -0.4% | -93.4% | -0.1% | 0.0%
CCOc1ccc(-n2cc(-c3ccccc3)c3c(NCc4ccccc4)ncnc32)cc1 | 4.6% | · | · | ·
CCCSC1=C(C#N)C(c2cccs2)CC(=O)N1 (stereo not drawn) | · | 25.1µM* | 2.6% | 2.0%
COC(=O)[C@]1(Cc2ccccc2)N[C@H](c2ccc(-c3ccccc3)cc2)[C@@H]2C(=O)N(C)C(=O)[C@@H]21 | -22.2% | · | -2.8% | -22.7%
CC(C(=O)Nc1cc([N+](=O)[O-])ccc1Cl)N1CCN(c2ccc(O)cc2)CC1 (stereo not drawn) | -2.5% | 56.2µM* | 0.9%[46.1 µM] | -1.7%
O=C1CC(c2cccc(F)c2)c2c(c3ccccc3[nH]c2=O)O1 (stereo not drawn) | · | 6.31µM* | 0.9% | -0.1%
C=CCOc1ccc2c(OC)c3ccoc3nc2c1OC | 22.4µM* | 7.9% | -2.6%[46.1 µM] | -7.0%
Cc1ccccc1CN1CCN(CC2CC3C=CC2C3)CC1 (stereo not drawn) | -1.4% | 79.4µM* | 5.7% | 5.7%
CN1CCN(CC(O)Cn2c3ccccc3c3ccccc32)CC1 (stereo not drawn) | -20.6% | 50.1µM* | 0.7% | 10.2%
Fc1ccc(-c2cn3ccccc3n2)cc1 | 3.4% | -9.5% | -2.9% | 10µM*
Cc1cc(C)c2nc(-c3ccccn3)cc(C(=O)NCc3cc(C)n(C)n3)c2c1 | 0.2% | 1.9% | · | 1.1%
FC(F)Oc1ccc(NC(=S)Nn2cnnc2)cc1 | 0.2% | 22.4µM* | 6.4% | -6.8%
CCN(CC(=O)NCc1ccc(Cl)cc1)C(=O)/C=C/c1ccccc1 | · | 5.7% | -24.3% | -0.8%
N[C@@H](CCS(=O)O)C(=O)O | · | 39.8µM*! | · | ·
